According to PubChem BioAssay:
Activity calls are given as the source filed them.

Legend:
[1] = tested on: Human papillomavirus type 1a protein E7 (residues 44-93); assay: small molecules binding HPV E7 44-93 – biochemical, small-molecule microarray, residues 44-93, 635 nm fluorescence, primary screen (AID 1108); details: fluorescence 635 nm, higher = more signal;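 note: E7 fragment applied at 1 µg/mL in TBST for 1 h at 4 C; score combines spot fluorescence with its signal to noise ratio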
[2] = hepatitis C replication reporter changes, two-sided – Huh7 cells, luciferase reporter, HCV replication inhibitor project, primary screen (AID 1109); details: Huh7 HCV replicon luciferase reporter, 48 h; higher = more signal;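 note: huh7 hepatoma cells harbouring a luciferase neomycin HCV replicon reporter; luciferase luminescence as measure of HCV replicon replication; test concentration not given here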
[3] = target: Left-right determination factor 2 (Homo sapiens) (UniProt O00292); assay: small molecules binding LEFTY2 protein – biochemical, small-molecule microarray, 635 nm fluorescence scan, primary screen (AID 1110); details: higher = more signal
[4] = target: Calmodulin-1 (Homo sapiens) (UniProt P0DP23); assay: small molecules binding calmodulin-1 with EGTA – biochemical, small-molecule microarray, Cy5-labelled CALM1, profiling panel (AID 1111); details: Cy5-CALM1 binding fluorescence, higher = more signal;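 note: labelled calmodulin applied in Tris saline Tween buffer holding calcium plus EGTA and DTT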
[5] = target: Calmodulin-1 (Homo sapiens) (UniProt P0DP23); assay: small molecules binding Ca-loaded calmodulin-1 – biochemical, small-molecule microarray, Cy5-labelled CALM1, plus calcium, artefact control for SMM control-protein annotation, profiling panel (AID 1112); details: Cy5-CALM1 binding fluorescence, higher = more signal;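 note: score merges spot fluorescence with signal to noise from triplicate slides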
[6] = probe aWnt5a binding to arrayed compounds – biochemical, biotinylated probe, 635/667 nm fluorescence, primary screen (AID 1113); details: small-molecule microarray, higher = more signal;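 note: score merges 667 nm fluorescence intensity with signal-to-noise per printed feature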
[7] = probe aShh binding to arrayed compounds – biochemical, biotinylated probe, 635/667 nm fluorescence, primary screen (AID 1114); details: small-molecule microarray, higher = more signal;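 note: probe is biotin-labelled aShh protein from a stem cell growth factor screen; measures binding of labelled protein to compounds printed on the slide; score merges feature fluorescence at 667 nm with signal-to-noise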
[8] = probe aNog binding to arrayed compounds – biochemical, biotinylated probe, 635/667 nm fluorescence, primary screen (AID 1115); details: small-molecule microarray, higher = more signal;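 note: probe is biotinylated aNog protein used at 0.15 µg/mL for 1 h at 4 C; z-score combines 667 nm fluorescence of each spot with its signal to noise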
[9] = target: Torsin-1A-interacting protein 1 (Homo sapiens) (UniProt Q5JTV8); assay: compound microarray binding of lysate hLAP1 – cell lysate, small-molecule microarray, COS7 lysate, 635/667 nm fluorescence, primary screen (AID 1116); details: 635 nm fluorescence, higher = more signal
[10] = target: Alpha-bungarotoxin (Bungarus multicinctus) (UniProt P60615); assay: compounds binding labelled alpha-BTX control protein – biochemical, small-molecule microarray, Alexa647 label, 635/667 nm fluorescence, artefact control for SMM control protein annotation, profiling panel (AID 1117); details: alpha-BTX-A647 binding fluorescence, higher = more signal
Albumin (Bos taurus) = Albumin (Bos taurus) (UniProt P02769); assay: compounds binding labelled BSA control protein – biochemical, small-molecule microarray, Alexa647 label, 635/667 nm fluorescence, artefact control for SMM control protein annotation, profiling panel (AID 1118); details: BSA-A647 binding, fluorescence 635 nm, higher = more signal;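 note: score merges 667 nm emission intensity and signal-to-noise per printed compound spot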
[11] = probe aXIP binding to arrayed compounds – biochemical, NeuroSMM set, 635/667 nm fluorescence, primary screen (AID 1119); details: small-molecule microarray, higher = more signal, called active from +8 up or from −8 down;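 note: probe is the protein aXip251-270 applied at 1 µg/mL to compound-printed slides; binding of probe to printed compounds measured as 667 nm fluorescence plus signal to noise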
[12] = probe aNOTCH3 binding on compound microarray – biochemical, small-molecule microarray, 635/667 nm fluorescence, primary screen (AID 1120); details: higher = more signal;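 note: probe is a biotin-tagged antibody raised against NOTCH3 rather than NOTCH3 protein; score merges spot fluorescence near 667 nm with spot signal to noise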
[13] = probe aNOTCH2 binding on compound microarray – biochemical, small-molecule microarray, 635/667 nm fluorescence, primary screen (AID 1121); details: higher = more signal;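 note: score merges feature fluorescence read at 667 nm with its signal to noise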
[14] = target: Carbonic anhydrase 2 (Homo sapiens) (UniProt P00918); assay: compounds binding carbonic anhydrase 2 – biochemical, small-molecule microarray, Alexa647-labelled CAII, profiling panel (AID 1122); details: CAII-A647 binding fluorescence, higher = more signal
[15] = COS7 lysate on small-molecule microarray, probe aHis, 635 nm (AID 1123); details: COS7 cell lysate, fluorescence, higher = more signal;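 note: z-score combines 667nm fluorescence intensity with signal-to-noise per printed compound spot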
[16] = probe aLAP1 signal on lysate-treated microarray – cell lysate, small-molecule microarray, COS7 lysate, primary screen (AID 1124); details: probe aLAP1, fluorescence, higher = more signal;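 note: lysate comes from COS7 cells expressing LAP1 and is applied at 0.3 µg/mL; score merges spot fluorescence near 667 nm with signal-to-noise over triplicate slides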
Sam68 (KHDRBS1) = assay: compounds binding KHDRBS1 protein – biochemical, small-molecule microarray, 635 nm fluorescence, primary screen (AID 1125); details: higher = more signal;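 note: score merges 667 nm channel intensity with signal to noise over triplicate slides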
[17] = tested on: Chordin-like protein 2 (CHRDL2); assay: compounds binding chordin-like 2 – biochemical, small-molecule microarray, 635 nm fluorescence, primary screen (AID 1126); details: fluorescence 635 nm, higher = more signal;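 note: printed compound slides probed with Chrdl2 protein at 4 µg/mL for 1 h at 4 C; score merges 667 nm emission intensity with signal to noise over three replicate slides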
[18] = target: Concanavalin-A (Canavalia ensiformis) (UniProt P02866); assay: compounds binding concanavalin A lectin – biochemical, small-molecule microarray, Alexa647 label, 635 nm, artefact control for SMM control protein annotation, primary screen (AID 1127); details: ConA-A647 binding fluorescence, higher = more signal;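 note: z combines 667 nm emission intensity with signal-to-noise across three replicate slides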
Concanavalin-A (Canavalia ensiformis), sequence (P02866 whole entry, looked up): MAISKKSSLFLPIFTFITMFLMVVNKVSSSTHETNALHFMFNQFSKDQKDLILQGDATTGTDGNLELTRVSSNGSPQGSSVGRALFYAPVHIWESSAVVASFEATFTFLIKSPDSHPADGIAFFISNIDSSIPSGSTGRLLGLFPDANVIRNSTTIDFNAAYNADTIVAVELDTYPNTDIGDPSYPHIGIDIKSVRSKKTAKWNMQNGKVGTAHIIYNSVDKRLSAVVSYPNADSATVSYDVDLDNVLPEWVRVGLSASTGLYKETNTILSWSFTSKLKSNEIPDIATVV

Alpha-bungarotoxin (Bungarus multicinctus), sequence (P60615 whole entry, looked up): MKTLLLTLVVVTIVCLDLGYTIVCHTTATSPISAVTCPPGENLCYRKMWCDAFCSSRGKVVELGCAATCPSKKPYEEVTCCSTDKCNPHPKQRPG
Left-right determination factor 2 (Homo sapiens), sequence (O00292 whole entry, looked up): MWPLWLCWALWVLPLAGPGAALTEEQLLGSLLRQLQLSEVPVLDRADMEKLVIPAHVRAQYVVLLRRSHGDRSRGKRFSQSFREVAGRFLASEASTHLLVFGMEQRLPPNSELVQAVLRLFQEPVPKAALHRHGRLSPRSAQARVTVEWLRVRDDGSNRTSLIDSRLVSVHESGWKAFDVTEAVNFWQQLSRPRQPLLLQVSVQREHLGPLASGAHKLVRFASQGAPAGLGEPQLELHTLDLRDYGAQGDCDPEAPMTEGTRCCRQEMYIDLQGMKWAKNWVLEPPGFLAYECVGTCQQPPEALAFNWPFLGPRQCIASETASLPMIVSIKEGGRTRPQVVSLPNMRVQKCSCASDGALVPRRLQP
Torsin-1A-interacting protein 1 (Homo sapiens), sequence (Q5JTV8 whole entry, looked up): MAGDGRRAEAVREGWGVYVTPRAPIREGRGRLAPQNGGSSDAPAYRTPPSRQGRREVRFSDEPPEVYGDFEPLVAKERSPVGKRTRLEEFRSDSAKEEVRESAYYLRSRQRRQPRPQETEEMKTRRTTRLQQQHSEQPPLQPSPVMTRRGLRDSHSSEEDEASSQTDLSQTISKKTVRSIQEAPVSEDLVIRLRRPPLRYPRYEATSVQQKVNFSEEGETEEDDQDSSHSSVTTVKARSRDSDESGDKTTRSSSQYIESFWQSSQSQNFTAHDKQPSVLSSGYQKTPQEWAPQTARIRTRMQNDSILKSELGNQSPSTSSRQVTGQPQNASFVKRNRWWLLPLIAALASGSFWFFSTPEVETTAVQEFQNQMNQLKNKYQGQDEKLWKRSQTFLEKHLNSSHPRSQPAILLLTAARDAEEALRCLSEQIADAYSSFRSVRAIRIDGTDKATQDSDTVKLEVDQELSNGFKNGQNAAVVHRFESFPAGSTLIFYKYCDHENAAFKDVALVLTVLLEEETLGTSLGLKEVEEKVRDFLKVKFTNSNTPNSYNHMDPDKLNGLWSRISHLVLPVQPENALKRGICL
Albumin (Bos taurus), sequence (P02769 whole entry, looked up): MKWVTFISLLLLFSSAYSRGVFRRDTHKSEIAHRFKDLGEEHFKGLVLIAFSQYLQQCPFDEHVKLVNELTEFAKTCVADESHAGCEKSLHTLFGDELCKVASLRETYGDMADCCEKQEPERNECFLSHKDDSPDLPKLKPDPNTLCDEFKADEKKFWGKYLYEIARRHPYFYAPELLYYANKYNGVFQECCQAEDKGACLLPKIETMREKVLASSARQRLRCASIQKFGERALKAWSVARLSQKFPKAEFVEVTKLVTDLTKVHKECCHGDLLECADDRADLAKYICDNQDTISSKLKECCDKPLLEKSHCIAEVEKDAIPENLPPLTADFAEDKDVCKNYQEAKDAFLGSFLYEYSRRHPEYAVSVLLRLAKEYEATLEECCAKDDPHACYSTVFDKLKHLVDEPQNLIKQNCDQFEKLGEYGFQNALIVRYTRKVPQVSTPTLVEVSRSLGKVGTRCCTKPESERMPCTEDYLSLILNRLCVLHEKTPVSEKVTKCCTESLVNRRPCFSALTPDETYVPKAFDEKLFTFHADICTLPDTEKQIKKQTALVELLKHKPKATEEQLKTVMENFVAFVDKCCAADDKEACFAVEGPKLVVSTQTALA

| SMILES | composite z-score [1] | z-score [2] | composite z-score [3] | composite z-score [4] | composite z-score [5] | composite z-score [6] | composite z-score [7] | composite z-score [8] | composite z-score [9] | composite z-score [10] | composite z-score (Albumin (Bos taurus)) | composite Z-score [11] | composite z-score [12] | composite z-score [13] | composite z-score [14] | composite z-score [15] | composite z-score [16] | composite z-score (Sam68 (KHDRBS1)) | composite z-score [17] | composite z-score [18] |
| --- | --- | --- | --- | --- | --- | --- | --- | --- | --- | --- | --- | --- | --- | --- | --- | --- | --- | --- | --- | --- |
| COc1cc(C(O)C2C=CC3C(=O)N(Cc4ccccc4)C(=O)C3N2n2cnnc2)cc(OC)c1OC (stereo not given) | 0.335 | 0.312 | 0.109 | 0.409 | 0.0996 | 0.0751 | 0.543 | 0.266 | 0.88 | 0.971 | 0.578 | -0.0603 (inactive) | 0.401 | 0.202 | 0.686 | 1.1 | 1.01 | 0.462 | -0.141 | 0.458 |
| COc1ccc(NC(=O)O[C@H]2[C@@H]3OC(=O)[C@H](Cc4cccc(Br)c4)C/C=C/C[C@@H](Cc4cccc(Br)c4)C(=O)O[C@H]3[C@@H](OC)O[C@@H]2CO)cc1 | 0.277 | 0.714 | 0.601 | 0.492 | -0.062 | -0.027 | 0.235 | 0.325 | 0.882 | 0.526 | 0.259 | 0.878 (inactive) | 0.111 | 0.683 | 0.507 | 0.84 | 0.782 | 0.355 | 0.145 | 0.173 |
| CCOC(=O)C[C@H]1[C@H](OC(=O)c2ccccc2-c2ccccc2)[C@@H](NC(=O)c2ccccc2)c2cc(OCCCO)ccc2N1C(=O)c1ccccc1 | 0.374 | -0.843 | 0.345 | 0.114 | 0.148 | -0.0425 | -0.0146 | -0.0926 | -0.244 | 0.0475 | 0.505 | -0.383 (inactive) | -0.0647 | -0.019 | 0.666 | 0.677 | 0.513 | 0.42 | 0.116 | 0.178 |
| CCCCCN1CC=CC23O[C@@H]4C=CCOC(=O)[C@@H]4[C@H]2C(=O)N(CCO)[C@@H]3C1=O (stereo not given in full) | 0.673 | 0.644 | -0.397 | -0.343 | 0.595 | -0.172 | -0.138 | -0.305 | 0.665 | -0.514 | -0.141 | 0.403 (inactive) | -0.221 | -0.14 | 0.907 | 1.28 | -0.0117 | -0.263 | -1.33 | -0.502 |
| CCCC=C(CCC)[C@@H](NC(=O)CCc1ccccc1)c1ccc(C(F)(F)F)cc1 | 1.36 | -1.51 | -0.203 | 1.58 | 1.03 | 0.451 | 0.93 | 0.555 | 1.11 | 1.23 | 0.964 | -0.1 (inactive) | 0.265 | -0.0095 | 0.58 | 2.82 | 0.0364 | 1.27 | -0.153 | 1.1 |
| C=CCNC(=O)[C@@H]1[C@H]2C(=O)O[C@H](c3ccccc3)[C@H](c3ccccc3)N2[C@H](c2ccc(O)cc2)[C@@]12C(=O)N(C(=O)OCCOC)c1ccc(C#CCCO)cc12 | -0.472 | -0.118 | 0.863 | 0.355 | 0.349 | -0.0276 | -0.0011 | 0.565 | 0.394 | 2.29 | -0.906 | 0.232 (inactive) | 0.364 | -0.0191 | 0.561 | 1.88 | 0.459 | 1.29 | 0.467 | 1.17 |
| C=CCOC(=O)[C@H]1[C@@H]2C(=O)O[C@@H](c3ccccc3)[C@@H](c3ccccc3)N2[C@@H](c2ccc(OCCOC(=O)[C@H]3C[C@H]4C(=O)N[C@@H](CCCCNC(C)=O)C(=O)N4[C@H]3c3cccc(OCCO)c3)cc2)[C@]12C(=O)Nc1ccc(I)cc12 | 1.42 | -1.21 | 0.801 | -0.0021 | -0.451 | 0.0825 | -0.705 | -0.632 | 0.339 | 0.975 | -0.371 | 1.97 (inactive) | -0.366 | -0.354 | 0.605 | 1.47 | 0.353 | 1.25 | 0.736 | 1.12 |
| CCOC(=O)C[C@H]1[C@H](OC(=O)c2ccc(-c3ccccc3)cc2)[C@@H](NC(=O)CC(C)C)c2cc(OCCCO)ccc2N1C(=O)c1ccccc1 | 1.07 | -1.96 | 0.0613 | 0.232 | 0.462 | -0.0718 | -0.2 | -0.1 | 0.266 | 0.198 | 0.506 | -0.221 (inactive) | -0.0057 | -0.124 | 0.108 | 0.806 | -0.2 | 1.03 | 0.0549 | 0.27 |
| C=C(C(=O)CC[C@@H](OC(=O)c1ccccc1-c1ccccc1C(=O)O)c1ccccc1OCCO)C(C)C | 1.38 | -2.63 | 0.355 | 0.0583 | -0.7 | -0.0405 | 0.232 | -0.409 | 0.202 | 1.05 | 0.287 | -0.28 (inactive) | -0.0111 | -0.108 | 0.734 | 0.418 | 0.175 | 1.21 | 0.935 | 0.866 |
| CCOC(=O)C1=CCC(c2ccco2)N(S(=O)(=O)c2ccc(C)cc2)C1 (stereo not given) | 1.36 | -2.3 | 0.297 | 0.921 | 0.0331 | 0.0279 | 0.0048 | -0.423 | 0.761 | 0.818 | 0.769 | 0.204 (inactive) | 0.196 | 0.0006 | 0.581 | 1.48 | 0.509 | 1.22 | 0.388 | 0.956 |
